Activity calls are given as the source filed them.

These results are taken from PubChem BioAssay.

Test [1] can be described thus: optical density shifts of acrAB sulA E. coli – strain DRC41, OD650, 48 h, E. coli filamentation inducer project, primary screen (AID 1152).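 Further: E. coli MC1000 strain DRC41 lacking acrAB efflux pump and sulA.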 The conditions noted are these: higher = more signal, called active from +8 up or from −8 down.
Test [2] is described as follows: probe aLefty1 binding on compound microarray – biochemical, small-molecule microarray, 635/667 nm fluorescence, primary screen (AID 1153).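 Further: score merges spot fluorescence with signal-to-noise ratio from the scanned slide images.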 The conditions noted are these: higher = more signal.
The nature of test [3]: plasmodial surface anion channel blockers, osmotic lysis – cell-based, P. falciparum Indochina, OD700, 1 h, primary screen (AID 1154). The conditions noted are these: P. falciparum Indochina infected RBC osmotic lysis, higher = more signal, called active from +8 up or from −8 down.
Test [4] is described as follows: plasmodial surface anion channel blockers, osmotic lysis – cell-based, P. falciparum Indochina, OD700, 2 h, primary screen (AID 1155).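 Further: lysis reports solute entry through the parasite surface anion channel PSAC.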 To be noted: P. falciparum Indochina infected erythrocytes, higher = more signal, called active from +8 up or from −8 down.
Test [5] is described as follows: changes in parasitized red cell lysis, either direction – P. falciparum Indochina, OD700, 3 h, PSAC antagonist project, primary screen (AID 1156). The conditions noted are these: P. falciparum-infected erythrocytes, osmotic lysis, higher = more signal, called active from +8 up or from −8 down.
The nature of test [6]: plasmodial surface anion channel blockers, osmotic lysis – cell-based, P. falciparum Indochina, OD700, 18 h, primary screen (AID 1157). The conditions noted are these: P. falciparum Indochina infected erythrocytes, osmotic lysis OD700, 18 h; higher = more signal, called active from +8 up or from −8 down.
Test [7] in a line: S6 kinase pathway phospho-S6 level changes – cell-based, A549, cytoblot, luminescence, serum-stimulated, primary screen (AID 1158).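 Further: serum-stimulated A549 lung adenocarcinoma cells; signal is phosphorylated S6 detected by cytoblot immunostaining with HRP secondary.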 The conditions noted are these: 5 h, higher = more signal.
Test [8] addresses NADPH oxidase 2 (Homo sapiens) (UniProt P04839). Description: compounds shifting NOX2 Amplex Red fluorescence – cell-based, HEK293-NOX2, PMA-stimulated, NOX inhibitor project, primary screen (AID 1159). Further: test concentration not given here. To be noted: 45 min, higher = more signal, called active from +8 up or from −8 down.
The target of test [9] is NADPH oxidase 4 (Homo sapiens) (UniProt Q9NPH5). Description: compounds shifting NOX4 Amplex Red fluorescence – cell-based, HEK293-NOX4, tetracycline-induced, NOX inhibitor project, primary screen (AID 1160). The conditions noted are these: HEK293-NOX4, Amplex Red H2O2 fluorescence, 45 min; higher = more signal, called active from +8 up or from −8 down.
NADPH oxidase 4 (Homo sapiens), sequence (Q9NPH5 whole entry, looked up): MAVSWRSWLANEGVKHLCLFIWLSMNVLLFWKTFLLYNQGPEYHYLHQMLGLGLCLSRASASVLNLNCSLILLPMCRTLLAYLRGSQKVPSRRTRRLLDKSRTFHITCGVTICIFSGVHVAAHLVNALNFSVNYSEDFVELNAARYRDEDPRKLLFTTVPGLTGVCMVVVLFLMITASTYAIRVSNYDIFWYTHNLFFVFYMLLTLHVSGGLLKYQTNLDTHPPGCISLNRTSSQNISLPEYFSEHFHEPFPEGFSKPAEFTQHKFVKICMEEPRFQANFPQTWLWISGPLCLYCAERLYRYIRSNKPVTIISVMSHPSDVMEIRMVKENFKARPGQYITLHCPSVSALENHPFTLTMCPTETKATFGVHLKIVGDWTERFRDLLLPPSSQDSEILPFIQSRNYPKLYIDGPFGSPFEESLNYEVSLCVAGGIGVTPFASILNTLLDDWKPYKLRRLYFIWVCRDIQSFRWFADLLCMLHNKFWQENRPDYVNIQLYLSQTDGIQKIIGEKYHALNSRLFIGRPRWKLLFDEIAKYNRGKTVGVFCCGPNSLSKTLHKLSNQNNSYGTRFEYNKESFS
The target in test [10] is NADPH oxidase 5 (Homo sapiens) (UniProt Q96PH1). Description: compounds shifting NOX5 Amplex Red fluorescence – cell-based, HEK293-NOX5, NOX inhibitor project, primary screen (AID 1161). The conditions noted are these: HEK293-NOX5, ionomycin, 45 min, higher = more signal.
NADPH oxidase 5 (Homo sapiens), sequence (Q96PH1 whole entry, looked up): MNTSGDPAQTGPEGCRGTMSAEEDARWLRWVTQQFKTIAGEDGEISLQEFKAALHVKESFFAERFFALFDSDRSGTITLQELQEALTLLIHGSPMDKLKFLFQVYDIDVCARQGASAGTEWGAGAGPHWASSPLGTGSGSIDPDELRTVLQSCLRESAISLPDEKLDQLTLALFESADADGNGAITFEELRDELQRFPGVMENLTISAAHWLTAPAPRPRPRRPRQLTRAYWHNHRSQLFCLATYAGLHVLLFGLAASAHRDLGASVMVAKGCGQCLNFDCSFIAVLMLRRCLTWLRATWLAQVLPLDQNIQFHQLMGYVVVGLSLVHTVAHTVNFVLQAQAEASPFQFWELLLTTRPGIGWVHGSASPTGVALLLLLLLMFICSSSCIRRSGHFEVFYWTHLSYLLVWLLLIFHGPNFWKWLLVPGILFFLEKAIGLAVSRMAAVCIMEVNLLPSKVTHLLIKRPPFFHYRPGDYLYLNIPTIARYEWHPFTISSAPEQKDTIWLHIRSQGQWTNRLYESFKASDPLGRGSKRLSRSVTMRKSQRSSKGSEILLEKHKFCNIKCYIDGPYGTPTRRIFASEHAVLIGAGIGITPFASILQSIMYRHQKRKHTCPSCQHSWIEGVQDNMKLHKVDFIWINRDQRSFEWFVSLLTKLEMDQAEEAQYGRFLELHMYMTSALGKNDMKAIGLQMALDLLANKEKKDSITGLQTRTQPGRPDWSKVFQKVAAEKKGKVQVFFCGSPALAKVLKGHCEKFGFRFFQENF
Test [11] in a line: compound effects on lung adenocarcinoma cell viability – A549, calcein-AM fluorescence, 48 h, basal, profiling panel (AID 1162). Further: test concentration not given here. The conditions noted are these: higher = more signal.
Test [12] can be described thus: compound effects on differentiated 3T3-L1 adipocyte viability – cell-based, 3T3-L1 adipocytes, calcein-AM fluorescence, 48 h, basal, profiling panel (AID 1163). Further: test concentration not given here. The conditions noted are these: 3T3-L1 adipocytes viability, higher = more signal.
A short description of test [13]: compound effects on hepatocellular carcinoma cell viability – HepG2, calcein-AM fluorescence, 48 h, basal, profiling panel (AID 1164). Further: test concentration not given here. The conditions noted are these: higher = more signal.
A short description of test [14]: compound effects on multiple myeloma cell viability – MM1S, calcein-AM fluorescence, 48 h, basal, profiling panel (AID 1165).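 Further: viability of MM1S multiple myeloma cells under basal unstimulated conditions; test concentration not given here.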 To be noted: higher = more signal.
Test [15] in a line: calcein-AM signal in unstimulated myeloma cells – cell-based, calcein-AM fluorescence, 48 h, PK04 Diversity Set, profiling panel (AID 1166).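 Further: cells grown under basal conditions without added stimulus; test concentration not given here.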 To be noted: RPMI8226 myeloma viability, higher = more signal.
A short description of test [16]: JC-1 mitochondrial signal, unstimulated HepG2 cells – cell-based, JC-1 fluorescence, 24 h, 100 nL compound, profiling panel (AID 1167). Further: test concentration not given here. The conditions noted are these: HepG2 mitochondrial potential, higher = more signal.
Test [17] can be described thus: JC-1 mitochondrial signal, unstimulated adipocytes – cell-based, JC-1 fluorescence, 3T3-L1 adipocytes, 24 h, 100 nL compound, profiling panel (AID 1168). Further: test concentration not given here. The conditions noted are these: JC-1 mitochondrial fluorescence, higher = more signal, called active from +8 up or from −8 down.
The nature of test [18]: JC-1 mitochondrial signal, unstimulated myeloma cells – cell-based, JC-1 fluorescence, RPMI8226, 24 h, 100 nL compound, profiling panel (AID 1169). Further: test concentration not given here. The conditions noted are these: JC-1 mitochondrial potential fluorescence, higher = more signal.
A short description of test [19]: JC-1 mitochondrial signal, unstimulated MM1S myeloma – cell-based, JC-1 fluorescence, 24 h, 100 nL compound, profiling panel (AID 1170). Further: test concentration not given here. To be noted: MM1S mitochondrial potential, higher = more signal.
Test [20] in a line: resazurin metabolic signal in A549 cells – cell-based, resazurin fluorescence, 24 h, PK04 Diversity Set, profiling panel (AID 1171). Further: test concentration not given here. The conditions noted are these: A549 viability, higher = more signal, called active from +8 up or from −8 down. For orientation: Resazurin is reduced to fluorescent resorufin, in cell work by metabolically active cells.

NADPH oxidase 2 (Homo sapiens), sequence (P04839 whole entry, looked up): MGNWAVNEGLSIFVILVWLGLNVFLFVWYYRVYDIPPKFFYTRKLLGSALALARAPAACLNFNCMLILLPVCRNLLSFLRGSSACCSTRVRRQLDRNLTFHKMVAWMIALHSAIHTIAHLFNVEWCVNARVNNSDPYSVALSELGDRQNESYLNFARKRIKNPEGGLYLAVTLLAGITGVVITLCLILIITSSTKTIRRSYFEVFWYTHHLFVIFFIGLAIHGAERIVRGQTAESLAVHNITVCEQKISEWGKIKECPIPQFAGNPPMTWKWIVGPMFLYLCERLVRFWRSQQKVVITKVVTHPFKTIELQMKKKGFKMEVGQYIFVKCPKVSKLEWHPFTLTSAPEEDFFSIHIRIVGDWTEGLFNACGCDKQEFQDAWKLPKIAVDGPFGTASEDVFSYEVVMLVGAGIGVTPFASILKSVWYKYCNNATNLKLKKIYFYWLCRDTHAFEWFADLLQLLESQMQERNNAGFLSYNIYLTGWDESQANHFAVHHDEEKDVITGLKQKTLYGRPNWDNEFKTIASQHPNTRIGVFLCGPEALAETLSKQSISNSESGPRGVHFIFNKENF

Take `CCCC[C@H]1OB(O)C[C@H]2C1=C(COC)Cn1c(=O)n(-c3ccccc3)c(=O)n12`: the z-score in test [1] is 0.929 (inactive); in test [3] it was 0.43 (inactive); in test [4], 0.0541 (inactive); in test [5], 0.11 (inactive); in test [6], 0.0357 (inactive); in test [7], 0.385. For the same molecule, the z-score is 0.175 (inactive) in test [8]; 0.317 (inactive) in [9]; 0.476 in test [10]; 0.0913 in test [11]; -0.21 in test [12]; -0.136 in [13]. Further, the z-score in test [14] was -1.16; in [15] it was -0.657; in test [16], 0.0213; in test [17], -0.199 (inactive); in [18] it was 0.454; in [19], -0.73. In addition, the z-score in test [20] is 0.921 (inactive). The molecule also came in with a composite z-score in test [2] of -0.101.
For `Cc1ccc(N2C(=O)c3ccccc3[C@@H](C(=O)NC3CC3)[C@@H]2c2ccc(CO)cc2)nc1`, the z-score in [1] is -0.0739 (inactive); in test [3] it was 1.92 (inactive); in [4], -0.325 (inactive); in [5], 0.62 (inactive); in [6], -0.0389 (inactive); in test [7] it was -0.179. In addition, the z-score is 0.355 (inactive) in test [8]; -0.647 (inactive) in [9]; -1.51 in [10]; -0.684 in [11]; 0.516 in [12]; -0.774 in [13]. The z-score was 0.0291 in test [14]; -2.27 in [15]; -0.0756 in test [16]; -0.289 (inactive) in test [17]; 0.755 in [18]; -0.446 in test [19]. In test [20], the z-score was 0.771 (inactive). Also, the composite z-score in test [2] is -0.138.
Turning to `CCN(CC)c1ccc(N2CC=CC34O[C@@H]5C=CCCOC(=O)C5[C@H]3C(=O)N(CCCCCCO)[C@@H]4C2=O)cc1` (stereo not given in full), the z-score in test [1] was 3.12 (inactive); in [3] it was 1.25 (inactive); in test [4], 0.392 (inactive); in [5] it was 0.474 (inactive); in [6], -0.53 (inactive); in test [7], 0.872. For the same molecule, the z-score in test [8] is -0.089 (inactive); in [9], 0.576 (inactive); in [10], 0.762; in [11] it was 0.75; in test [12] it was 1.45; in test [13], 0.239. In addition, the z-score in test [14] was 1.97; in test [15], 0.401; in test [16] it was 0.432; in test [17] it was -0.641 (inactive); in test [18], -0.197; in test [19] it was -0.585. The z-score in test [20] is 1.02 (inactive). The molecule also came in with a composite z-score in [2] of -0.0361.
Take `COC(=O)[C@@]1(Cc2ccc(OC)cc2)[C@H]2c3cc(C(=O)N4CCCC4)n(Cc4ccc(O)c(OC)c4)c3C[C@H]2CN1C(=O)c1ccccc1`: the z-score in [1] was -0.703 (inactive); in [3], 5.08 (inactive); in test [4], 0.722 (inactive); in test [5], 1.04 (inactive); in test [6], 0.739 (inactive); in test [7], 0.299. Besides, the z-score was -2.31 (inactive) in test [8]; -4.7 (inactive) in test [9]; -4.33 in [10]; -0.226 in test [11]; 0.174 in test [12]; 0.321 in test [13]. The z-score in test [14] is 0.11; in [15] it was -0.243; in test [16] it was 2.27; in test [17], -0.183 (inactive); in test [18], -0.221; in [19], -0.933. Further, in [20], the z-score was -1.47 (inactive). Also, the composite z-score in test [2] stood at 0.622.
For the molecule `COCCOC(=O)N1C(=O)[C@@]2(c3cc(C#Cc4ccc(OC)cc4)ccc31)[C@H](c1ccc(OCCO)cc1)N1[C@H](c3ccccc3)[C@H](c3ccccc3)OC(=O)[C@H]1[C@@H]2C(=O)N1CCN(c2ncccn2)CC1`, the z-score in test [1] is -0.0791 (inactive); in test [3], 5.07 (inactive); in test [4] it was 2.39 (inactive); in test [5] it was 0.738 (inactive); in test [6] it was 1.17 (inactive); in test [7], -0.451. Besides, the z-score in [8] was 0.938 (inactive); in [9], -1.34 (inactive); in [10], 0.656; in test [11] it was -0.76; in [12], 0.901; in test [13], -0.169. The z-score in [14] is -0.624; in [15] it was -0.412; in test [16], 0.548; in [17] it was 2.18 (inactive); in test [18] it was -0.351; in test [19], -0.857. Also, the z-score in test [20] was -0.0439 (inactive). In addition, the composite z-score in test [2] is 0.042.
